Test results reported in PubChem BioAssay (NCATS).
Results filed as inconclusive are left out. Activity calls are given as the source filed them. Calls come from the whole dose curve; as a rule, active = well fitted curve in the direction sought with a large enough effect; inconclusive = small, poorly fitted or top-dose-only effect, or another doubt; inactive = no such curve, though single readings can be large; an effect the other way counts as inactive or inconclusive.

Assays:
[1] = target: Protein phosphatase 1D (Homo sapiens) (UniProt O15297); experiment: RapidFire Mass Spectrometry qHTS Assay for Modulators of WT P53-Induced Phosphatase 1 (WIP1) (AID 1347424);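 note: amount of dephosphorylated VEPPL-S-QETFS peptide product formed by WIP1; series mostly up to about 63 µM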
Summary of the method: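 10 nM WIP1 preincubated with compounds 1 hr at room temperature in pH 7.5 Tris buffer with 30 mM MgCl2, 1 mM TCEP; 2 uM VEPPL-pS-QETFS phosphopeptide for 5 min, formic acid quench; dephosphorylated product quantified by RapidFire MS against labelled standard.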

[2] = target: Protein phosphatase 1D (Homo sapiens) (UniProt O15297); experiment: Rhodamine-PBP qHTS Assay for Modulators of WT P53-Induced Phosphatase 1 (WIP1) (AID 1347425)
Summary of the method: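 5 nM WIP1 + 10 uM Rh-PBP, 50 mM Tris pH 7.5, 30 mM MgCl2, 1 mM TCEP, 0.1 mM EGTA, BSA; cpds pinned, 1 hr RT; + 10 uM phosphopeptide; fluorescence 1-min reads x 11 min; delta = f1 - f0.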

[3] = target: Calcium and integrin-binding protein 1 (Homo sapiens) (UniProt Q99828); experiment: Primary qHTS for Identification of Calcium Integrin Binding Protein 1 (CIB1) Competitor (AID 1508620);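 note: GST tagged CIB1 binding a fluorescein labelled alphaIIb integrin peptide tracer; top concentration of the series differs between compounds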
Summary of the method: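 Fluorescence polarization competition: GST-tagged CIB1 (1 uM final) preincubated with compound 15 min at room temperature, then FITC-labelled alphaIIb peptide (100 nM final) added. After 15 min at room temperature, polarization read at Ex 480/Em 540.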

[4] = Primary qHTS for inhibitors of La Crosse Virus (LACV) - induced cell death in SH-SY5Y cells (AID 1508616);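 note: top concentration of the series differs between compounds; higher means more rescue of cells from virus-induced death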
Summary of the method: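 Luminescent ATP readout (ATPLite 1step, 5 min room temperature) measured rescue from LACV-induced death after 6 days of infection at 0.01 MOI; normalized to infected DMSO wells and uninfected DMSO wells.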

Measured: Potency

Chain of Calcium and integrin-binding protein 1 (Homo sapiens) (Q99828 whole entry, looked up): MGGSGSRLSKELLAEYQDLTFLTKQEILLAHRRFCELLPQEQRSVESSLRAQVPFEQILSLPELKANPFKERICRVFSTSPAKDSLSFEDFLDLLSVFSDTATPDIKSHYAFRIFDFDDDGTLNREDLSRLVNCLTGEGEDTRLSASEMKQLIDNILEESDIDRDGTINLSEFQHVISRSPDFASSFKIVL
Chain of Protein phosphatase 1D (Homo sapiens) (O15297 whole entry, looked up): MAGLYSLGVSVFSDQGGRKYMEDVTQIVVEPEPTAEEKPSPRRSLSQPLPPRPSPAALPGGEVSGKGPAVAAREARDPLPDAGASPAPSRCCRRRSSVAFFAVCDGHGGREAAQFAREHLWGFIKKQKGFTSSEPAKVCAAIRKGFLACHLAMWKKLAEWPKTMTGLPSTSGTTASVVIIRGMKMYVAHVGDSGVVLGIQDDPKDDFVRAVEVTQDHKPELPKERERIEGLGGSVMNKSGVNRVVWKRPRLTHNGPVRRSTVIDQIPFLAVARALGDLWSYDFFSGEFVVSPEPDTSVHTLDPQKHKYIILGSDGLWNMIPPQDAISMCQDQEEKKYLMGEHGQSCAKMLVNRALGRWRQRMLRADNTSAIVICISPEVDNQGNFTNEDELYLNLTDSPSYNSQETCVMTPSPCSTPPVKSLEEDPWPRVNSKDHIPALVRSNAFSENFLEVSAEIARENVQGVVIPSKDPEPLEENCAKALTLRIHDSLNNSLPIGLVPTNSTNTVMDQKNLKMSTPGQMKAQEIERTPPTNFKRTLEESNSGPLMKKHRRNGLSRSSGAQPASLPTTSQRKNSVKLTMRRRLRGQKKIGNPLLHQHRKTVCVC

CN(C)C(=O)Nc1ccc(Cl)c(Cl)c1
inactive: [1] | [2] | [3]

Cc1c[nH]c2ccccc12
inactive: all assays above

Cc1ccc2c(Br)cc(Br)c(O)c2n1
inactive: [1] | [2] | [3]

Nc1nc(N)c(-c2ccccc2)s1
inactive: all assays above

CN1CCN(C2=Nc3cc(F)ccc3Cc3ccccc32)CC1
inactive: all assays above

CC(C)Cn1cnc2c1c(=O)n(C)c(=O)n2C
inactive: all assays above

CCNC(=O)/C=C/c1cccc(Br)c1
inactive: [1] | [2] | [3]

CC(C)(C)NC[C@H](O)COc1cccc2c1CCCC2=O
inactive: [1] | [2] | [3]

CC1(C)OC[C@@H]2O[C@@]3(C(=O)O)OC(C)(C)O[C@H]3[C@@H]2O1
inactive: all assays above

CC(=O)Nc1ccc(CC(=O)O)cc1
inactive: [1] | [2] | [3]

Nc1nc(-c2ccccc2)c(Br)c(=O)[nH]1
inactive: all assays above

CC(O)Cn1cnc2c1c(=O)n(C)c(=O)n2C (centres undefined)
inactive: all assays above

CCOc1ccccc1C(N)=O
inactive: [1] | [2] | [3]

COc1cc(C(=O)NCc2ccc(OCCN(C)C)cc2)cc(OC)c1OC
inactive: [1] | [2] | [3]

CCN1/C(=C/C=C/c2sc3ccccc3[n+]2CC)Sc2ccccc21
inactive: [2] | [4] | [3]

CCOC(=O)c1c(N)sc2c1CCN(Cc1ccccc1)C2
inactive: [1] | [2] | [3]

O=C1C(CCS(=O)c2ccccc2)C(=O)N(c2ccccc2)N1c1ccccc1 (centres undefined)
inactive: [1] | [4] | [3]

Cc1cc(CC(=O)O)c(C)n1-c1ccc(Cl)cc1
inactive: [2] | [4] | [3]

COc1ccc2c(c1)c1c3n2CCN(C)C3=NCC1
inactive: [1] | [2] | [3]

Cc1cc(NS(=O)(=O)c2ccc(N)cc2)nc(C)n1
inactive: [1] | [2] | [3]

CCOCCn1c(N2CCCN(C)CC2)nc2ccccc21
inactive: [1] | [2] | [3]

CC(=O)OCC1=C(C(=O)O)N2C(=O)[C@@H](NC(=O)CSc3ccncc3)[C@H]2SC1
inactive: [2] | [4] | [3]

c1ccc(-c2nc[nH]c2-c2ccccc2)cc1
inactive: [2] | [4] | [3]

Cc1cc(-c2ccccc2)nnc1NCCN1CCOCC1
inactive: [2] | [4] | [3]

C=C[C@@]1(C)CC(=O)[C@]2(O)[C@@]3(C)[C@@H](O)CCC(C)(C)[C@@H]3[C@H](O)[C@H](OC(C)=O)[C@@]2(C)O1
inactive: [2] | [4] | [3]

C#C[C@]1(O)CC[C@H]2[C@@H]3CCC4=Cc5oncc5C[C@]4(C)[C@H]3CC[C@@]21C
inactive: [2] | [4]

C[N+]1(CC2COC(c3ccccc3)(C3CCCCC3)O2)CCCCC1 (centres undefined)
inactive: [1] | [2] | [3]

CCc1cc(Cl)c(OC)c(C(=O)NC[C@@H]2CCCN2CC)c1O
inactive: [1] | [2] | [3]

CC[N+](C)(CC)CCOC(=O)C(O)(c1ccccc1)C1CCCCC1 (centres undefined)
inactive: [1] | [2] | [3]

CC(C)=CCOc1ccc(/C=C/C(=O)c2ccc(OCC=C(C)C)cc2OCC(=O)O)cc1
inactive: [1] | [4]

O=C(O)CCC(=O)Nc1ccc(S(=O)(=O)Nc2nccs2)cc1
inactive: [1] | [2] | [3]

CN1CCN(c2c(F)cc3c(=O)c(C(=O)O)cn4c3c2SCC4)CC1
inactive: [1] | [2] | [3]

CCCCCCCCCCC[C@@H](C[C@@H]1OC(=O)[C@H]1CCCCCC)OC(=O)[C@H](CC(C)C)NC=O
inactive: [1] | [2] | [3]
